Compound activity as filed in PubChem.
Shown are actives, neighbours in structure and some others; about 3.9% of the full set was active somewhere.
HTT promoter inh: inhibits huntingtin promoter activity. HEK293 HTT promoter firefly luciferase reporter, 24 h. Potency, µM (highest dose often 57.5 µM), for inactives: top-dose activity change, negative = inhibition, actives largely listed as inhibitors. 48,000 tested, 0.93% active; further: potency means the concentration at half of the fitted maximal effect; nearly all actives have a fitted effect of over 50% in size
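HEK293 luciferase promoter-reporter cells (2,500/well) plated 24 h, then compounds added at up to 57.5 uM final for 24 h at 37 °C. Firefly luminescence by Dual-Glo, normalized to vehicle (0%) and zero RLU (-100%).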
HTT-AS act: activators of huntingtin-antisense promoter activity. HEK293 HTT-AS promoter firefly luciferase reporter, 24 h; response scale: percent change from vehicle, -100% = no light. Potency, µM (series often up to 57.5 µM), without a hit: top-dose activity change, positive = activation, actives largely listed as activators. 48,000 tested, 0.24% active; further: potency means the concentration at half of the fitted maximal effect; nearly all actives have a fitted effect of over 55% in size
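HEK293 cells carrying firefly luciferase reporters were seeded at 2,500 per well in Opti-MEM and cultured for 24 h. They were then treated with compounds at up to 57.5 uM final for 24 h at 37 degrees C before Dual-Glo luminescence readout.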
DRV1 agonist: activates human resolvin D1 receptor GPR32 | CHO-K1 GPR32 beta-arrestin PathHunter luminescence, 90 min; zero percent set by DMSO-only wells | O75388 | 48,000 tested, 2.5% active | activation, % at 76.9 µM;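 active means activation of at least 60% and not above a set upper limit, about 1 call in 100 departs from these limits; inconclusive means activation of 40% to 60%, or above that upper limit; inactive means activation under 40%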; further: 0% is about no effect
Target sequence (O75388 whole entry, looked up): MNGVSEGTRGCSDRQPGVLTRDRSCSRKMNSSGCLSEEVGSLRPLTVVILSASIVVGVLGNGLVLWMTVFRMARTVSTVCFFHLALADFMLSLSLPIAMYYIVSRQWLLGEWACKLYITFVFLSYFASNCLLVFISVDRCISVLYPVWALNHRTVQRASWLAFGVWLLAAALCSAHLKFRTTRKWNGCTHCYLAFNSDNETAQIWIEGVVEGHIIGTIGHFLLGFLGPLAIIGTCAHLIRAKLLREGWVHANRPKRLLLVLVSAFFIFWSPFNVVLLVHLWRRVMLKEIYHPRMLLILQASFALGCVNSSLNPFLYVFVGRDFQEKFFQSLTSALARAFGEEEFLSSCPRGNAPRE
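Agonism was scored as beta-arrestin recruitment to ProLink-fused GPR32 in stably transfected CHO-K1 cells, giving a chemiluminescent beta-Gal signal; compounds were incubated 90 min at 37 °C.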
p53null 32C kill: kills p53 null cells at the permissive temperature | H1299-neo p53 null cells, ATP luminescence, 24 h, 32C | 55,000 tested, 0.62% active | Potency, µM (series often up to 46.1 µM), inactives show at the top dose activity change, negative = cytotoxicity, usual class: cytotoxic;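 further: potency means the concentration at half of the fitted maximal effect; 0% = DMSO only and -100% = full killing by 100 µM tamoxifen; nearly all actives have a fitted effect of over 55% in size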
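Luminescent ATP readout gave cell viability of p53-null H1299-neo cells after a 24 h compound exposure at the permissive 32C. Titrations ran up to 46 uM, and AC50s were fitted with the standard Hill equation.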
p53null 39C tox: p53 null cell cytotoxicity, nonpermissive temperature | H1299 p53-null (neo) cells, 39C, ATPlite viability, 24 h | Potency, µM (titrated, usually from 46.1 µM), without a hit: at the top dose activity, negative = cell killing, usual class: cytotoxic | 55,000 tested, 0.97% active | AID 904;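 further: potency means the concentration at half of the fitted maximal effect; 0% = DMSO only and -100% = full killing by 100 µM tamoxifen; nearly all actives have a fitted effect of over 50% in size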
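Cells seeded at 600/well, 37C overnight. Compound added (up to 46 uM), plates shifted to 39C for 24 hr. ATPlite added, luminescence read after 20 min at room temperature.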
* marks the source's active call; other numbers are inactive results; ? = inconclusive; · = no result given; [ ] = dose if it differs, or a comment. Unless noted, the call rests on the fitted dose curve; in most records, active means well fitted curve in the direction sought with a large enough effect; inconclusive means small, poorly fitted or top-dose-only effect, or another doubt; inactive means no such curve, though single readings can be large; an effect the other way counts as inactive or inconclusive.

SMILES	HTT promoter inh	HTT-AS act	DRV1 agonist	p53null 32C kill	p53null 39C tox
Cc1cccc(C(=O)Nc2nnc(S(=O)(=O)N3CCC(C)CC3)s2)c1	-11%	-12%	69*	-3%	-1%
CC(C)(C)c1ccc(C(=O)NNc2ncnc3c2cnn3-c2ccccc2)cc1	-25%	-8%	104*	-11%	26%
O=c1[nH]nc(Sc2ncc([N+](=O)[O-])s2)n1-c1ccc2c(c1)OCCO2	?	-95%	·	·	·
COc1ccc(Nc2ncnc3sc4c(c23)CCCC4)cc1	-17%	-24%	94*	-1%	16%
CCCCN(C)CC(O)Cn1cc(/C=C/C(=O)c2ccc(OC)c(OC)c2)c2ccccc21 (configuration not stated)	-5%	-20%	38	?	13µM*
CCOc1ccc(NS(=O)(=O)c2ccc3nc(-c4ccccc4)[nH]c3c2)cc1	-30%	-31%	?	6%	-4%
CCN1CCN(c2ncnc3c2cnn3-c2cc(Cl)ccc2C)CC1	-21%	-11%	21	3%	-4%
Cc1cc(OCCCc2c(C(=O)O)n(Cc3cccnc3)c3c(-c4c(COc5ccc(N6CCN([S+](C)(=O)[O-])CC6)cc5)nn(C)c4C)cccc23)cc(C)c1Cl	?	-29%	·	·	·
O=C(Nc1nnc(SCC(=O)N2CCCc3ccccc32)s1)c1ccccc1	·	·	·	7.9µM*	·
Cc1ccc(-c2c(C)n3c4c(=O)n(C)c(=O)n(C)c4nc3n2CCCO)cc1	10µM*	-62%	60*	-6%	-12%
Cc1ccc(F)c(NC(=O)Nc2ccc3snnc3c2)c1	10%	6%	68*	-6%	-28%
CCOC(=O)CN1CCCC1=O	-2%	-4%	-6	·	·
COc1ccc(Nc2cc(C)c3cc(NC(=O)COc4cccc(C)c4)ccc3n2)cc1	?	-40%	72*	-3%	-12%
COc1ccc(NS(=O)(=O)c2ccc3[nH]c4c(c3c2)CCCCC4)cc1	?	-6%	74*	55%	-2%
CCOc1cccc2sc(N3CCN(C(=O)c4ccco4)CC3)nc12	-19%	-5%	-17	-6%	3%
CN(C)CCOc1ccc(-c2nc(-c3ccc4c(c3)CCC4=NO)c(-c3ccncc3)[nH]2)cc1	7%	-6%	·	·	·
O=c1onc2n1-c1cc(Br)ccc1OC2	·	·	65*	·	·
CCC(=O)Nc1ccc2nc(SCCOc3cccc(C)c3)sc2c1	?	-30%	86*	0%	-11%
NC(=O)CSc1nc2ccc(NC(=O)COc3ccccc3Cl)cc2s1	-12%	-15%	90*	-11%	-12%
CCOCc1cc(CN2CCN(c3ccccc3OC)CC2)c(O)c2ncccc12	11µM*	-36%	-23	1%	1.3µM*
CN(C)c1ccc(/C=C(\C#N)c2nc3ccccc3c(=O)[nH]2)cc1	78%	?	-4	0.32µM*	?
CC[C@H](C=C[C@@H](C)[C@H]1CC[C@H]2[C@@H]3CC=C4C[C@@H](O)CC[C@]4(C)[C@@H]3CC[C@]12C)C(C)C	0%[25.2 µM]	-10%[25.1 µM]	·	·	·
CCc1ccc(CNC(=O)c2ccc(-c3nc(CS(=O)(=O)c4ccccc4)c(C)o3)cc2)cc1	·	·	84*	1%	10%
O=C(NCc1ccccc1)[C@H](Cc1ccccc1)NC(=O)[C@@H]1O[C@@H]1C(=O)NCCc1ccc(O)cc1	-10%	-13%	·	·	·
Cn1cnc(=N)c2[nH]cnc21	91%	?	·	·	·
SMILES	HTT promoter inh	HTT-AS act	DRV1 agonist	p53null 32C kill	p53null 39C tox
CCOc1ccc(NC(=O)CN2CCSc3ccc(S(=O)(=O)N4CCCC4)cc32)cc1	25µM*	-39%	0	6%	-7%
Cn1c2ccccc2c2c(C(=O)N3CCN(c4cccc(C(F)(F)F)c4)CC3)cn(C3CCCCC3)c(=O)c21	?	-26%	-30	12%	7%
COc1cccc(NC(=O)Cn2c(=O)n(Cc3ccco3)c(=O)c3cc(OC)c(OC)cc32)c1	-14%	-25%	74*	5%	-10%
CCOC(=O)c1ccccc1NC(=O)c1ccc2c(Cl)c3c(nc2c1)CCC3	-4%	15%	-7	?	?
Cc1ccc(-n2ncc3c(NC4CCCCCC4)ncnc32)cc1	-30%	-5%	27	?	-16%
COc1cc(F)c(C(C)C)cc1-c1ccc(C(F)(F)F)cc1CN1C(=O)O[C@H](c2cc(C(F)(F)F)cc(C(F)(F)F)c2)[C@@H]1C	-9%	-20%	·	·	·
O=C(O)[C@H]1O[C@H](Oc2cc3oc(-c4ccccc4)cc(=O)c3c(O)c2O)[C@H](O)[C@@H](O)[C@H]1O	17%	?	·	·	·
CN(c1ccccc1)S(=O)(=O)c1nnc(NC(=O)c2ccco2)s1	10%	-1%	93*	1%	-19%
Cc1cc(C)c(NC(=O)CN(C)S(=O)(=O)c2ccc3c(c2)CCC(=O)N3)c(C)c1	-6%	0%	3	-2%	-21%
CNC(=O)c1nn(C)c2c1C(C)(C)Cc1cnc(Nc3ccc(N4CCN(C)CC4)cc3)nc1-2	?	-41%	·	·	·
CCOc1ccc(CCNC(=O)CCCn2c(=O)c3cccn3c3ccccc32)cc1	-20%	-20%	-15	7%	2%
Cc1oc(-c2ccc(C(=O)N(C)Cc3ccccc3)cc2)nc1CN1CCc2ccccc21	8.9µM*	-52%	-6	27%	53%
CCOc1ccccc1Nc1nc2ccccc2nc1NS(=O)(=O)c1ccc(Cl)cc1	-11%	-26%	67*	-10%	21%
CCc1cncnc1N1CCN(Cc2nc3ccc(C(F)(F)F)cc3[nH]2)CC1	?	-43%	·	·	·
Nc1ccc2c(c1)CN1C(=O)c3ccccc3C1=N2	-27%[25.2 µM]	-52%[25.1 µM]	14	·	·
CC(=O)c1c(C)oc2ccc(N(C(=O)c3ccncc3)S(=O)(=O)c3ccc(C)cc3C)cc12	28µM*	-45%	8	5%	-19%
CCc1c(C)nc2nncn2c1NCc1ccc(Cl)cc1	?	-44%	66*	10%	-24%
CCOc1ccc(NCc2cccn2-c2nnc(N3CCC(C(=O)NCc4cccc(OC)c4)CC3)s2)cc1	?	-46%	-33	-11%	-4%
O=C(Nc1cccc(Cl)c1)C1CCN(S(=O)(=O)Cc2ccccc2)CC1	·	·	115*	3%	-10%
